The structures appear in SMILES notation. The campaign covered roughly 1,300 compounds. About 40 (3%) were called active. The full list was thinned out, with actives kept by preference. Values without a mark were called inactive. No stated cut-off is given here; in the data, active means inhibition above about 30%; inactive means the rest.

The target of this assay is fMet-Leu-Phe receptor (Homo sapiens) (UniProt P21462). Description: human FPR1 ligand displacement screen – cell-based, flow cytometry, SAR analysis, primary screen (AID 722). The conditions noted are these: FPR-expressing cells, fluorescent ligand binding inhibition, active compounds read high, concentration not given here. (A flow cytometer gives signals particle by particle.)
fMet-Leu-Phe receptor (Homo sapiens), sequence (P21462 whole entry, looked up): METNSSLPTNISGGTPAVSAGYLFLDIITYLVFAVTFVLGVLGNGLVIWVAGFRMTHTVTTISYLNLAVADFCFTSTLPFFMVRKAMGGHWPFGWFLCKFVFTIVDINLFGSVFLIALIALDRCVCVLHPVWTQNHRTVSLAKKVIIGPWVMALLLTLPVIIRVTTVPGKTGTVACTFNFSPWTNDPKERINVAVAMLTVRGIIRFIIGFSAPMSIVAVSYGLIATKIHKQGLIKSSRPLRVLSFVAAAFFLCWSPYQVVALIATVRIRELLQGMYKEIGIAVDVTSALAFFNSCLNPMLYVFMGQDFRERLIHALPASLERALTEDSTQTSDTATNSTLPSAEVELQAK
As a reminder, the inhibition is the relative decrease from the control value, in per cent. As for `CCOC(=O)c1c(NC(=O)c2cccnc2)sc2c1CCC(C(C)(C)C)C2` (stereo not given), the inhibition is -8%.

For the compound `COc1ccccc1CN1C(=O)c2nccnc2C1=O`, the inhibition is 1.8%.

For the compound `Cn1c2c(c(=O)n3ncc(C(=O)O)c13)CN(Cc1ccccc1)CC2`, the inhibition is -6.5%.

Consider `COc1ccccc1C1/C(=C(\O)c2ccc(C)cc2)C(=O)C(=O)N1Cc1cccnc1` (stereo not given), for which the inhibition is -4.4%.

On to `Cc1nc2c(-c3ccc(Cl)cc3)c[nH]n2c(=O)c1Cc1ccccc1`, for which the inhibition is -1.4%.

On to `COc1ccc(C2C(C(=O)c3cc4ccccc4o3)=C(O)C(=O)N2CCN(C)C)cc1` (stereo not given), for which the inhibition is -8.1%.

On to `N#CCn1c(=O)n(Cc2ccccc2)c(=O)c2oc3ccccc3c21`, for which the inhibition was -0.8%.

As for `CCOc1ccc(/C(O)=C2\C(=O)C(=O)N(CCN3CCOCC3)C2c2ccc(Br)cc2)c(C)c1` (stereo not given), the inhibition is -1.7%.

With `CCOc1ccccc1C1CC(=O)NC2=C1C(=O)CC(c1ccccc1Cl)C2` (stereo not given), the inhibition was -7.2%.

Regarding `O=C1OC(c2ccccc2F)/C(=C(/O)c2ccccc2)C1=O` (stereo not given), the inhibition was 2.1%.

On to `COc1ccc(C2/C(=C(\O)c3ccccc3)C(=O)C(=O)N2c2ccc(C)c(Cl)c2)c(OC)c1` (stereo not given), for which the inhibition was -4.3%.

Consider `O=C(c1ccccc1)N(Cc1ccco1)Cc1ccccc1Cl`, for which the inhibition is -5%.

In the case of `CCOC(=O)c1cc(C)sc1NC(=O)c1ccc(OC)cc1`, the inhibition was -6.6%.

For the compound `Cc1nc2c(-c3ccc(Cl)cc3)c(C(F)(F)F)[nH]n2c(=O)c1Cc1ccccc1`, the inhibition was 50.1% (active).

`COc1ccc(C2/C(=C(\O)c3ccccc3)C(=O)C(=O)N2CCCn2ccnc2)c(OC)c1` (stereo not given): the inhibition was 79.1% (active).

On to `O=C1CSC(c2cccc(F)c2)N1c1c(F)cccc1F` (stereo not given), for which the inhibition is 0.4%.

Take `O=C(O)CCCN1C(=O)C(=O)/C(=C(/O)c2ccccc2)C1c1ccc(Br)cc1` (stereo not given): the inhibition is 1.2%.

On to `COc1ccc(-c2c(C(F)(F)F)oc3cc(OC(=O)c4ccco4)ccc3c2=O)cc1OC`, for which the inhibition was 43.5% (active).

Take `O=C1C(=O)N(c2nc3ccccc3s2)C(c2cccc(F)c2)/C1=C(\O)c1ccccc1` (stereo not given): the inhibition is 4.3%.

For the compound `O=C1C(=O)N(CCO)C(c2cccc(F)c2)/C1=C(/O)c1ccccc1` (stereo not given), the inhibition was -7.5%.

For the compound `O=C(C1=C(O)C(=O)N(CCCn2ccnc2)C1c1ccc(Cl)cc1)c1cccs1` (stereo not given), the inhibition is 19.5%.

`CN1C(=O)C2(/C(=C(/O)c3ccc(F)cc3)C(=O)C(=O)N2CCN2CCOCC2)c2ccccc21` (stereo not given): the inhibition was -6.9%.

On to `COc1ccc(C2C(C(=O)c3cccs3)=C(O)C(=O)N2CCCn2ccnc2)cc1` (stereo not given), for which the inhibition is 42.2% (active).

For `CCN(C(=O)c1noc2c1CCCCC2)c1cccc(C)c1`, the inhibition is -6.2%.

Consider `COc1ccc(C2/C(=C(\O)c3ccccc3)C(=O)C(=O)N2CCN2CCOCC2)c(OC)c1` (stereo not given), for which the inhibition is 17%.

Take `O=C1C(=O)N(CCN2CCOCC2)C(c2ccc(Cl)cc2)/C1=C(\O)c1ccc(F)cc1` (stereo not given): the inhibition was -8.1%.

In the case of `CC(C)c1ccc(C2/C(=C(\O)c3ccccc3)C(=O)C(=O)N2Cc2cccnc2)cc1` (stereo not given), the inhibition was 40.5% (active).

Take `Cn1c(NCCO)nc2c1c(=O)n(Cc1ccc(F)cc1)c(=O)n2C`: the inhibition is -9.2%.

Consider `COc1cc(C2C(C(=O)c3cc4ccccc4o3)=C(O)C(=O)N2CCN(C)C)cc(OC)c1OC` (stereo not given), for which the inhibition was -6.9%.

For `CCC(C)(C(=O)NC1CCCCC1)N(Cc1cccs1)C(C)=O` (stereo not given), the inhibition was 57.2% (active).

For the compound `COc1ccc(OC)c(NC(=O)C(C)n2sc3ccccc3c2=O)c1` (stereo not given), the inhibition is 2.2%.

With `Cc1nnc(N2C(=O)C(=O)/C(=C(/O)c3ccc(F)cc3)C2c2cccc(Oc3ccccc3)c2)s1` (stereo not given), the inhibition was -8.8%.

For `COc1ccc(OC)c(C2C(C(=O)/C=C/c3ccccc3)=C(O)C(=O)N2CCCCCC(=O)O)c1` (stereo not given), the inhibition was -3.9%.

With `COc1ccc(C2C(C(=O)c3cccs3)=C(O)C(=O)N2CCCN2CCOCC2)cc1` (stereo not given), the inhibition is 6.5%.

Regarding `CCOc1ccccc1C(=O)N(Cc1cccs1)c1ccc(C)cc1`, the inhibition was 5.8%.

Take `O=C1C(=O)N(c2nncs2)C(c2ccc(F)cc2)/C1=C(\O)c1ccccc1` (stereo not given): the inhibition is 5.9%.

In the case of `O=C(C1=C(O)C(=O)N(CCc2ccccc2)C1c1ccc(Cl)cc1)c1cccs1` (stereo not given), the inhibition was 77.6% (active).

On to `O=C(C1=C(O)C(=O)N(CCCn2ccnc2)C1c1cccnc1)c1cc2ccccc2o1` (stereo not given), for which the inhibition was 40.4% (active).

For `COc1ccc(/C(O)=C2/C(=O)C(=O)N(CCc3c(C)[nH]c4ccccc34)C2c2ccc(Cl)cc2)cc1` (stereo not given), the inhibition was 4.2%.

`CCOc1ccc(C2/C(=C(/O)c3ccccc3)C(=O)C(=O)N2CCO)cc1` (stereo not given): the inhibition is 1.5%.

Consider `COCCN1C(=O)C(=O)/C(=C(/O)c2ccccc2)C1c1ccc(OC)cc1OC` (stereo not given), for which the inhibition was 10.5%.

With `COc1ccc(Oc2c(C(F)(F)F)oc3cc(OC(=O)c4ccco4)ccc3c2=O)cc1`, the inhibition is 9.6%.

With `COc1ccc(C2/C(=C(\O)c3ccc(C)cc3)C(=O)C(=O)N2Cc2cccnc2)c(OC)c1` (stereo not given), the inhibition is 65.6% (active).

`Cc1ccc(C)c(Cn2c(=O)cc(C)c3c(C)nn(-c4cccc(F)c4)c32)c1`: the inhibition was -2.2%.

`Cc1ccc(/C(O)=C2\C(=O)C(=O)NC2c2ccc(C)cc2)cc1` (stereo not given): the inhibition is -7.7%.

As to `CCc1cc2c(=O)c(-c3nc4ccccc4n3C)c(C)oc2cc1O`, the inhibition is -2.5%.

Regarding `Cc1ccc(C2/C(=C(/O)c3ccccc3)C(=O)C(=O)N2Cc2cccnc2)cc1` (stereo not given), the inhibition was 5.2%.

Turning to `O=C1CC(c2cccc(F)c2)C2=C(CC(c3cccs3)CC2=O)N1` (stereo not given), the inhibition is -6.6%.

As for `CCOC(=O)c1c(NC(=O)c2cc(F)c(F)cc2Cl)sc2c1CCC2`, the inhibition was -9.6%.

`COc1ccc(/C(O)=C2/C(=O)C(=O)N(c3ccc(C)c(Br)c3)C2c2cccc(F)c2)cc1` (stereo not given): the inhibition was 20.6%.

Regarding `COc1ccc(C(=O)Oc2ccc3c(=O)c(-c4ccc(OC)c(OC)c4)c(C(F)(F)F)oc3c2)cc1`, the inhibition was 9.4%.

In the case of `COc1ccc(C2C(C(=O)c3cc4ccccc4o3)=C(O)C(=O)N2CCN(C)C)cc1OC` (stereo not given), the inhibition is 66.9% (active).

Take `COc1cccc(C2C(C(C)=O)=C(O)C(=O)N2c2ccc(C)c(Br)c2)c1` (stereo not given): the inhibition is -9%.

On to `O=C(C1=C(O)C(=O)N(CC2CCCO2)C1c1cccs1)c1ccco1` (stereo not given), for which the inhibition is -9.5%.

For the compound `Cn1c(NCCO)nc2c1c(=O)n(Cc1cccc(F)c1)c(=O)n2C`, the inhibition is 6.7%.

As for `CCc1c(C)sc(NC(=O)c2cccc(F)c2)c1C(=O)OC`, the inhibition is -9.8%.

Turning to `COc1cccc(N(Cc2nnc3n2CCCCC3)C(=O)Nc2ccccc2)c1`, the inhibition is -7.8%.

For the compound `CCc1c(C)nc2c(C#N)c[nH]n2c1=O`, the inhibition is 0.5%.

Take `O=C(C(Cc1ccccc1)N1Cc2ccccc2C1=O)N1CCCCCC1` (stereo not given): the inhibition was 0.8%.

As for `Cc1ccc(N2C(=O)C(=O)/C(=C(\O)c3ccccc3)C2c2cccc(F)c2)cc1Br` (stereo not given), the inhibition is 30.2% (active).
